Assay outcomes: PubChem BioAssay, The Scripps Research Institute Molecular Screening Center
hcDAF12 agonist: H. contortus DAF-12 nuclear receptor activators, primary screen, cell-based, luminescence, HEK293, lit1-tk-luc reporter; activation, % at 6.8 µM; AID 652067, 2013; 370,000 compounds, 1.4% hits; HEK293 hcDAF-12 lit1-tk-luc reporter; 0% DMSO, 100% Δ7-dafachronic acid;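 active means activation above the mean of all tested compounds plus 3 SD, cut at about 5.5% in these data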
SMARCA2 act: SMARCA2 (BRM) function activators, primary screen, cell-based, luminescence, high throughput; MG213 cells, MMTV-luciferase reporter, dexamethasone, overnight; activation, % at 9.1 µM; 370,000 compounds, 1% hits; in the data active means activation above about 7.8%
DAX1 inh-1: DAX1 (NR0B1) inhibitors, primary screen, cell-based, HEK293, Gal4-DAX1, luciferase luminescence. Nuclear receptor subfamily 0 group B member 1 (Homo sapiens), P51843. HEK293 Gal4-DAX1 luciferase reporter. inhibition, % at 6.75 µM. 340,000 compounds, 0.99% hits;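 active means inhibition above the mean over all tested compounds plus 3 SD, cut at about 4.2% in these data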;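 further: inhibition shows as a rise in luminescence from relieved DAX1 repression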
ssDAF-12 act: S. stercoralis DAF-12 nuclear receptor activators, primary screen, cell-based, luminescence, HEK293, GRIP1 co-expression, lit1-tk-luc. Nuclear hormone receptor DAF-12 (Strongyloides stercoralis). activation, % at 6.8 µM. HEK293 ssDAF-12/GRIP1 lit1-tk-luc reporter; % of 3 µM dafachronic acid response. 370,000 compounds, 1% hits;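 active means activation above the mean over all tested compounds plus 3 SD, cut at about 0.9% in these data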
hgDAF12 agonist: H. glycines DAF-12 receptor agonists, primary screen, cell-based, luminescence, HEK293, GAL4 fusion, UAS-luciferase; activation, % at 6.8 µM; HEK293 GAL4-hgDAF12 UAS-luciferase reporter, agonist luminescence; normalized to butyrate control; 370,000 compounds, 1.8% hits; Nuclear hormone receptor DAF-12 (Heterodera glycines), GAL4 fusion;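 active means activation above a cutoff set at the mean of all screened compounds plus 3 SD, cut at about 10% in these data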
DAX1 inh-2: DAX1 (NR0B1) inhibitors on StAR promoter, primary screen, cell-based, luminescence, SF-1 (NR5A1), full-length DAX-1; HEK293T StAR-luciferase reporter, SF-1/DAX-1 repression relief; inhibition, % at 6.8 µM; 370,000 compounds, 1.1% hits;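 active means inhibition above the mean over all tested compounds plus 3 SD, cut at about 3.6% in these data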;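 further: higher inhibition means more luminescence from relief of DAX-1 repression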
DAX1 conf: DAX1 (NR0B1) inhibitors relieving SF-1 repression, confirmation, cell-based, luminescence, HEK293T, full-length DAX-1, SF-1 activated StAR promoter. shares compounds with DAX1 inh-2. HEK293T StAR-promoter luciferase reporter, SF-1/DAX-1 repression. inhibition, % at 6.8 µM. 2,400 compounds, 87% hits. AID 652134, 2013;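 active means inhibition above the average of every tested compound plus 3 SD, cut at about 3.8% in these data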
Target sequence (P51843 whole entry, looked up): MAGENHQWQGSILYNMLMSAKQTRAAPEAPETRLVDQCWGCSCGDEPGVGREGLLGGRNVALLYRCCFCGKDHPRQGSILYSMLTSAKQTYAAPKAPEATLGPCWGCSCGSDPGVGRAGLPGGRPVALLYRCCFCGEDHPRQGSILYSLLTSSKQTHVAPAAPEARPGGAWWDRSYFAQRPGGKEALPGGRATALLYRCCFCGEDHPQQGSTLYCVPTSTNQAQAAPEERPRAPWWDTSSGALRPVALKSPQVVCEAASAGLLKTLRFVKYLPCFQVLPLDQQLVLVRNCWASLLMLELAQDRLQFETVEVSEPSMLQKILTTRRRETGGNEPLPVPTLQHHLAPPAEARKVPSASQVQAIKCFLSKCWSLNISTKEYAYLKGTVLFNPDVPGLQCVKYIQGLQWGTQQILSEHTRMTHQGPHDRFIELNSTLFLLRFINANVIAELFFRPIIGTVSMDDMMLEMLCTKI
SF1 mutant ctr: StAR reporter signal changes without DAX1, counter-screen for DAX1 inhibitor project, cell-based, luminescence, AF-2 mutant SF-1, transactivation; 2,400 compounds, 78% hits; shares compounds with DAX1 inh-2; inhibition, % at 6.8 µM; HEK293 StAR-luciferase, SF-1 AF2 mutant; AID 652136, 2013;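 active means inhibition above the mean of all tested compounds plus 3 SD, cut at about 3% in these data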
Hits are given with their value; i = inactive; nt = not tested or not shown. This is a sample that favours compounds with a hit; in the whole collection about 4.8% have one here.

SMILES	hcDAF12 agonist	SMARCA2 act	DAX1 inh-1	ssDAF-12 act	hgDAF12 agonist	DAX1 inh-2	DAX1 conf	SF1 mutant ctr
Cc1c(C(=O)NCCCN2CCCCC2)oc2ccc3c(c12)C(O)CC1(CCCCC1)O3 (centres undefined)	i	i	i	i	i	5.7	i	i
O=C(CN1C(=O)NC2(CCc3ccccc32)C1=O)c1ccc(Cl)cc1 (centres undefined)	i	i	i	i	i	i	nt	nt
COC(=O)c1ccc(COc2ccccc2/C=N/Nc2cccc(C(=O)O)c2)cc1	i	i	i	i	i	i	nt	nt
CCCC(=O)Nc1ccc2oc(-c3ccncc3)nc2c1	i	i	i	i	i	i	nt	nt
CC(=O)NC(c1cccc(F)c1)c1nc(-c2csc3ccccc23)cs1 (centres undefined)	i	i	nt	i	i	i	nt	nt
Cc1ccc2nc(-c3ccc(Cl)cc3)c(Cc3ccccn3)n2c1	i	i	nt	i	11	6.7	14	4.5
Cc1ccnc(NC(=O)CNC(=O)COc2ccccc2)c1	i	i	i	0.9	i	7.6	7.2	4.0
CC1CCC(NC(=O)c2cc(Cl)nc3ccccc23)CC1 (centres undefined)	i	i	i	i	i	4.6	6.0	4.3
CC(C)(C)NC(=O)C(c1ccc(-c2ccccc2)cc1)n1c(=O)c(-c2cc3ccccc3[nH]2)nc2ccccc21 (centres undefined)	i	i	nt	1.4	i	4.9	4.4	4.6
Cc1ccnc(NC(=O)CNC(=O)c2ccc3ccccc3c2)c1	i	i	i	i	i	i	nt	nt
CCC(C)c1ccc(NC(=O)Nc2cccnc2)cc1 (centres undefined)	i	i	i	i	i	6.4	4.7	3.6
O=C(/C=C/c1ccco1)Nc1ccccc1C(=O)O	i	i	nt	i	13.2	4.6	9.3	5.7
CCOC(=O)c1c(C)c(C(=O)Nc2ccc3c(c2)OCO3)c(C)n1C	i	i	i	i	i	i	nt	nt
O=C(Nc1nccs1)c1ccc(-c2ccccc2[N+](=O)[O-])o1	i	i	i	i	i	5.2	7.2	6.3
CCNc1nc(NCC)n2c(SCC(=O)Nc3ccccc3F)nnc2n1	i	i	i	i	i	4.5	i	i
Cc1cc(NC(=O)CCCC(=O)N(c2ccccc2)C(C(=O)NC2CCCCC2)c2cccs2)no1 (centres undefined)	i	i	i	i	i	i	nt	nt
CSCc1cc(N2CCCC2)nc(-c2ccccc2)n1	i	i	i	i	i	i	nt	nt
Cc1nnc(NC(=O)c2ccc3ccccc3c2)s1	i	i	i	i	i	5.4	10	5.4
Cc1sc(=NC(=O)c2ccco2)n(C)c1-c1ccccc1	i	i	i	i	i	5.5	14	6.3
Oc1c(C2=NCCNC(C(F)(F)F)=C2)ccc2ccccc12	i	i	i	i	19	4.7	6.5	4.6
O=C(Cc1cccs1)Nc1ccccc1	i	i	i	i	i	i	nt	nt
CN1CCN(c2ccc(NC(=O)c3ccc(Br)o3)cc2)CC1	i	i	i	i	12	6.2	8.3	6.1
O=C(/C=C/c1ccccc1)c1ccc2c(c1)OCO2	i	i	i	i	i	i	nt	nt
Cc1ccc(C(=O)/C=C/c2ccc(-c3ccccc3[N+](=O)[O-])o2)cc1	i	i	i	i	i	i	nt	nt
CC(C)(C)c1cc(NC(=O)c2cccs2)no1	i	i	i	i	11	11	12	7.2
SMILES	hcDAF12 agonist	SMARCA2 act	DAX1 inh-1	ssDAF-12 act	hgDAF12 agonist	DAX1 inh-2	DAX1 conf	SF1 mutant ctr
O=C(Nc1ccccn1)c1ccc(Cl)s1	i	i	i	i	12	5.2	7.0	6.2
Cc1ccc2c(CN(C)Cc3ccc(Cl)cc3Cl)cc(=O)oc2c1	i	i	i	i	i	i	nt	nt
CC(C)COCc1ccc(O)c2ncccc12	i	i	i	i	i	i	nt	nt
CC(=O)Nc1cnc(-c2ccc3c(c2)OCO3)cn1	i	i	nt	i	12	4.8	9.0	5.7
O=C(CSc1nnc(-c2ccccc2Cl)o1)Nc1ccccn1	i	i	i	i	11	6.1	17	6.7
N#CCC(=O)N/N=C\c1cccc(OC/C=C/c2ccccc2)c1	i	i	i	i	11	13	14	6.9
